Screening results: PubChem BioAssay, National Center for Advancing Translational Sciences (NCATS)
SW480 rereplic = A quantitative high throughput screen for small molecules that induce DNA re-replication in SW480 colon adenocarcinoma cells | Potency, µM (series often up to 46.1 µM), inactives show at the top dose re-replication activation, hits mostly activators | hit rate 1.8% among 340,000 | AID 624297, 2012 | SW480 DNA re-replication, Hoechst DNA content imaging, 48 h; further: % of control where 0% means no effect; nearly all actives have a fitted effect of over 55% in size
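Compounds, transferred as 23 nL by pin tool, were incubated with cells for 48 hr; DNA content per nucleus was then quantified by Hoechst staining and fluorescence plate imaging.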
PINK1 expr mod = A Quantitative High throughput Screen to Identify Chemical Modulators of PINK1 Expression; PINK1 immunofluorescence, high-content cytometry, 24 h; Potency, µM (doses to about 76.6 µM), for the others: top-dose activation (PINK1 increase), most hits filed as activators; hit rate 0.2% among 410,000; AID 624263, 2012; active means well fitted activation curve with a large enough effect; inconclusive means small, poorly fitted or top-dose-only effect; cell line not stated here; further: % of control where 0% means no effect; nearly all actives have a fitted effect of over 65% in size
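Compound titrations (5 concentrations, 24 h) on a stable cell line; DMSO and CCCP controls. Endpoint: fixed-cell PINK1 immunofluorescence with mitochondrial, cell and nuclear markers, scanned by microplate cytometer.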
KB-3-1 cytotox = qHTS assay for MDR1-selective chemotherapeutics: Primary screen using the parental adenocarcinoma cell KB-3-1. KB-3-1 viability, CellTiter-Glo ATP luminescence, 72 h. hit rate 1.4% among 400,000. Potency, µM (series often up to 46.1 µM), actives largely listed as cytotoxic; further: on the % scale 0 is the no-effect control and ±100 the full control effect; nearly all actives have a fitted effect of over 60% in size
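Here the drug-naive KB-3-1 line serves as comparator for MDR sub-line selectivity; cells received compound titrations, 72 h at 37 °C, then CellTiter-Glo readout.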
MCF10A rereplic = A quantitative high throughput screen for small molecules that induce DNA re-replication in MCF 10a normal breast cells | MCF 10A DNA re-replication, Hoechst nuclear intensity, 48 h | hit rate 2.9% among 350,000 | Potency, µM (series often up to 46.1 µM), for inactives: top-dose activity, positive = re-replication, usual class: activators | AID 624296, 2012; further: % of control where 0% means no effect; nearly all actives have a fitted effect of over 50% in size
KB-V1 cytotox = qHTS assay for MDR1-selective chemotherapeutics: Primary screen using the drug-selected MDR subline cells KB-V1; KB-V1 MDR cells viability, CellTiter-Glo, 72 h; Potency, µM (series often up to 46.1 µM), usual class: cytotoxic; hit rate 3.4% among 400,000; AID 1347076, 2019; further: on the % scale 0 is the no-effect control and ±100 the full control effect; nearly all actives have a fitted effect of over 60% in size
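Following 72 h at 37 degrees C with compound, KB-V1 cell viability was read by CellTiter-Glo luminescence, medium being phenol-red-free DMEM plus 10% FBS; concentration-response parameters came from normalized, curve-fitted qHTS data.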
Active calls of the source: *; i = inactive; ? = inconclusive; · = no result shown; [ ] = remark or other dose. Sampled rows, rich in hits. Any-hit rate of the full collection: about 6.7%. Unless noted, the call rests on the fitted dose curve; in most records, active means well fitted curve in the direction sought with a large enough effect; inconclusive means small, poorly fitted or top-dose-only effect, or another doubt; inactive means no such curve, though single readings can be large; an effect the other way counts as inactive or inconclusive. Potency means the concentration at half of the fitted maximal effect.

SMILES	SW480 rereplic	PINK1 expr mod	KB-3-1 cytotox	MCF10A rereplic	KB-V1 cytotox
COc1ccc(-c2nc(-c3ccc(O)cc3O)cs2)cc1OC	?	-1.8%	i	20.6µM*	?
CCOC(=O)[C@]12Cc3c(cc(OC)c(OC)c3OC)[C@H]1N(C1CCCCC1)C(=O)c1cc(OC)ccc12	·	-1.1%	3.26µM*	·	4.61µM*
CCn1c(SCc2nc3ccccc3[nH]2)nnc1-c1ccncc1	16.3%	1.5%[38.3 µM]	i	9.0%	i
O=C(COc1cccc(OC(F)F)c1)Nc1ccc(SC(F)F)cc1	-3.6%	0.5%	i	16.1%	i
COc1cc(-c2ccc3ncnc(NCc4nc(C)cs4)c3c2)cc(OC)c1OC	·	·	i	·	i
CCC(C)c1ccc(NC(=O)C2CCCN(c3ncccn3)C2)cc1 (stereo not drawn)	18.4%	·	10µM*	?	7.94µM*
CCCCCCCCCn1ccc(=N)cc1	2.1%	?	0.517µM*	23.9%	16.4µM*
CCOC(=O)N1CCN(C(=O)COC(=O)c2ccc(N(C)C)cc2)CC1	-3.9%	-0.5%	i	-3.4%	20.6µM*
Cc1ccc(C(OCC(O)CNC(CO)C(O)c2ccc([N+](=O)[O-])cc2)c2ccccc2)cc1 (stereo not drawn)	?	-1.6%	i	?	16.4µM*
COc1ccc(C(=O)C/C(=C\C(=O)c2ccc(C)cc2)c2ccccc2)cc1	?	25.1µM*	?	?	?
C=C(CN(C)C)C(=O)c1ccc(OC2OC(COC(C)=O)C(OC(C)=O)C(OC(C)=O)C2OC(C)=O)cc1 (stereo not drawn)	5.8µM*	-6.7%	?	?	?
C=CCn1c(NC(=O)c2ccc(Br)o2)c(S(=O)(=O)c2ccccc2)c2nc3ccccc3nc21	17.0%	?	i	11.6µM*	?
Cn1c(=O)c2c(nc(Oc3ccc(F)cc3)n2Cc2ccc(F)cc2)n(C)c1=O	·	-0.3%	i	·	?
Cc1onc(-c2ccccc2Cl)c1C(=O)NC(=S)Nc1ccc(C(C)C)cc1	-6.9%	5.1%	i	4.1%	i
CCc1cccc(NC(=O)Cn2c(=O)n(CC3CCC(C(=O)NCCc4ccccc4)CC3)c(=O)c3ccccc32)c1 (stereo not drawn)	·	1.2%	14.6µM*	·	i
CC(C)CC(=O)Nc1nnc(S(=O)(=O)N(CC(C)C)c2ccccc2)s1	·	0.6%	·	·	·
CCOc1ccc(C(=O)/C=C/c2cn(CN3CCN(C)CC3)c3ccccc23)cc1	?	?	i	10.3µM*	i
O=C(COc1ccc(S(=O)(=O)NC2CCCCC2)cc1Cl)NCc1ccc2c(c1)OCO2	24.7%	-2.5%[38.3 µM]	i	10.4%	?
COC(=O)C1=CN(C(C)c2ccccc2)C=C(C(=O)OC)C1c1cc(OC)c(OC)c(OC)c1 (stereo not drawn)	20.6µM*	3.8%	i	?	i
Cc1ccc(/C=C/C(=O)N2CCN(c3ccc(F)cc3)CC2)o1	-0.8%	2.4%	?	?	18.4µM*
CCCCN(CCCC)c1ccc(C=Nc2ccc(/C=C/c3ccnc4ccccc34)cc2)cc1C	·	0.3%	?	·	23.1µM*
COc1cc(/C=C/C(=O)NC(=O)c2ccccc2O)ccc1O	-5.0%	0.1%	i	-7.9%	i
COc1ccc(CNC(=O)CC[C@H]2O[C@@H](n3cc(C)c(=O)[nH]c3=O)C[C@@H]2O)cc1	·	0.6%	i	·	i
CCCCc1ccc(NC(=S)Nc2ccc(Nc3ccc(OC)cc3)cc2)cc1	?	15.7%	?	20.6µM*	16.4µM*
C=CCSc1nc2ccccc2n1Cc1nnc(-c2cccs2)o1	-1.2%	-3.2%	i	1.2%	6.51µM*
SMILES	SW480 rereplic	PINK1 expr mod	KB-3-1 cytotox	MCF10A rereplic	KB-V1 cytotox
O=C(CNC(=S)N(CCCN1CCOCC1)Cc1cccs1)NCCCN1CCOCC1	2.0%	-2.2%	i	-0.4%	i
COc1ccc(NS(=O)(=O)c2ccc(O)c(C(=O)OCC(=O)NC(C)C3CC4CCC3C4)c2)cc1 (stereo not drawn)	0.7%	-1.3%	i	5.4%	i
CCCCN1C[C@H](Cc2ccccc2)[C@@H](CC(=O)NC)C1=O	·	0.2%	i	·	i
O=c1[nH]c2ccccc2nc1Cc1ccc([N+](=O)[O-])cc1	-3.0%	1.1%	i	-7.2%	i
CC(=O)C(N=Nc1ccccc1)(Sc1nnc(-c2ccccc2)n1-c1ccccc1)C(C)=O	?	-8.4%[38.3 µM]	?	8.4%	11.6µM*
COc1ccc(-c2nc3cnc(OC)nc3n(C[C@H]3CCCO3)c2=O)cc1	·	3.4%	·	·	·
CSc1ccc(CN2CCC2(C)C(=O)NCc2cccc(C(F)(F)F)c2)cc1 (stereo not drawn)	·	?	i	·	?
CCn1c(-c2cc(Br)ccc2O)n[nH]c1=S	13.7%	·	i	-46.2%	i
COc1ccccc1-c1ccnc(-n2ncc(C(=O)NC3CCCN(Cc4ccccc4)C3)c2C)n1 (stereo not drawn)	·	-0.1%	·	·	·
Cc1ccc(S(=O)(=O)Nc2cc(-c3nn(C)c(=O)c4ccccc34)ccc2N2CCOCC2)cc1	16.4µM*	11.1%[38.3 µM]	i	?	i
ClC(=Nc1cccc2ccccc12)N(c1ccccc1)c1ccccc1	·	0.5%	i	·	i
CCn1cc(C2=NOC(C(=O)Nc3ccccc3C(=O)OC)C2)c(C)n1 (stereo not drawn)	-10.8%	9.6%	i	-5.7%	10.3µM*
CC(C)CNC(=O)[C@@H]1CSC2c3ccccc3C(=O)N21 (stereo partly drawn)	-7.2%	0.6%	i	-16.2%	?
COC(=O)c1ccc(CSc2nnc(Nc3ccccc3OC)s2)o1	16.8%	·	i	9.2µM*	i
CC(=O)NCCNc1ncncc1-c1ccccc1CN(C)C	·	-0.3%	·	·	·
Cc1csc(SCC(=O)Nc2sc3c(c2C#N)CCC3)n1	?	3.8%	?	?	i
Cc1ccc(NC(=O)CSc2ncc3c(n2)-c2ccccc2N(Cc2cccc(F)c2)S3(=O)=O)cc1F	·	2.9%	i	·	?
CC(=O)N[C@@H](CC(=O)O)C(=O)N[C@@H](CCC(=O)O)C(=O)O	-2.7%	·	·	-3.9%	·
COc1ccc(CC(=O)NCc2cccc(CNC(=O)Cc3ccc(OC)c(OC)c3)c2)cc1OC	-9.4%	0.1%	i	-0.8%	i
CCN(CC(=O)Nc1ccccc1C(F)(F)F)C(=O)c1cc(-c2ccccc2)nn1-c1ccccc1	-10.4%	14.4%	i	10.3µM*	i
COc1ccc([N+](=O)[O-])cc1NC(=O)C(C)c1ccccc1 (stereo not drawn)	3.3%	4.0%	i	?	i
